# Y pestis TopoI: Yersinia pestis topoisomerase I inhibitors, primary screen, biochemical, cleavage product accumulation, plate reader, single point; DNA topoisomerase I (Yersinia pestis CO92); Y. pestis Topo-I cleavage product accumulation; activity, % at 10 µM; hit rate 0.064% among 360,000; AID 504884, 2011; in the data active = activity above about 50%, passing the limit was not always enough; inconclusive = no clear call, values can overlap the other calls
# PfHsp40 rescue: rescue of yeast from PfHsp40 toxicity, primary screen, S. cerevisiae, ATP luminescence; S. cerevisiae expressing PfHsp40, growth rescue; growth rescue, % at 12.5 µM; hit rate 0.68% among 340,000; in the data active = growth rescue above about 28%, passing the limit was not always enough; inconclusive = no clear call, values can overlap the other calls;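 note: yeast W303a lacking pdr1 and pdr3 grown in galactose medium; growth measured after three days at 30 °C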
# PrP UTR inh: inhibition of PrP 5' UTR reporter expression. cell-based PrP 5' UTR mRNA reporter, plate reader. hit rate 0.35% among 340,000. AID 488862, 2010. inhibition, % (test concentration not listed); in the data active = inhibition above about 52%; note: 0 = median of the neutral control wells
# BJeLR lethal: MLPCN primary cell-based screen for lethality selective to Ras in HRASV12 cells | BJeLR (HRASV12) viability, CellTiter-Glo ATP luminescence, 48 h | inhibition, % (concentration not given with the values) | hit rate 0.17% among 300,000 | AID 1554, 2009; in the data active = inhibition above about 50%; inconclusive = no clear call, values can overlap the other calls
# RN4220 kill: growth inhibition of S. aureus RN4220, primary screen, OD600; hit rate 0.33% among 330,000; AID 1259311, 2017; 16 h; inhibition, % (test concentration not listed); in the data active = inhibition above about 85%;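 note: plate controls were untreated cells for no effect and reference antibiotic for full effect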
# Sa ugtP lethal: growth inhibition of ugtP-null S. aureus, primary screen, RN4220 ugtP deletion, OD600 | 16 h | growth inhibition, % (no concentration beside the values) | hit rate 0.54% among 330,000; in the data active = growth inhibition above about 68%;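 note: plate controls were untreated wells for no effect and antibiotic for full effect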
# * marks the source's active call; other numbers are inactive results; ? = inconclusive; / = no result given. Compounds with a hit are over-represented: about 1.4% of the library has one in this group of screens.
SMILES,Y pestis TopoI,PfHsp40 rescue,PrP UTR inh,BJeLR lethal,RN4220 kill,Sa ugtP lethal
O=C(NC1=NCCS1)c1csc2ccccc12,0,50*,-136,-4,6,-5
Cc1nc2ccc(CN(C)c3ccc(C(=O)N[C@@H](CCC(=O)O)C(=O)O)s3)cc2c(=O)[nH]1,/,/,/,72*,/,/
Cc1ccc2c(c1N)C(=O)c1ccccc1C2=O,-8,-3,-47,/,/,/
CCOC(=O)CC(=O)CSc1nc(C)cc(C)c1C#N,-7,0,-13,2,0,16
COc1ccc(-c2nnc(SCC(=O)c3ccc(C)o3)o2)cc1,-4,-2,-17,-4,8,-12
CN(C)CCn1nnnc1SCC1=C(C(=O)O)N2C(=O)C(NC(=O)Cc3csc(N)n3)C2SC1 (stereo not drawn),/,/,/,/,100*,100*
C=CC1c2cc(C)ccc2N(S(=O)(=O)c2ccc(C)cc2)C(c2ccccc2C(F)(F)F)C1(C#N)C#N (stereo not drawn),/,/,/,/,7,9
Cc1sc2ccccc2c1CC1=NCCN1,-1,0,-14,/,/,/
O=C(NNC(=S)NC(=O)c1ccccc1)c1cccnc1,0,1,-15,-6,13,-4
O=[N+]([O-])c1ccc(O)c2ncccc12,6,?,-21,41,99*,99*
CCOc1cc(C(=O)NCCN2C(=O)SC(=Cc3cccnc3)C2=O)cc(OCC)c1OCC,/,/,/,/,7,2
CC(C)(C)C(O)C(Oc1ccc(Cl)cc1)n1cncn1 (stereo not drawn),2,141*,-10,4,5,-7
O=S(=O)(NC1CC2CCC1C2)c1ccc(Br)cc1 (stereo not drawn),-11,67*,-1,-11,-2,-6
COc1ccc(CN2C(=O)C(Cc3ccccc3)Nc3ncnc(N4CCOCC4)c32)cc1 (stereo not drawn),12,45*,-28,-9,1,-2
N=c1c2c(-c3ccccc3)c(-c3ccccc3)n(Cc3ccco3)c2ncn1Cc1ccccc1,17,-1,-30,3,1,-8
O=C(NOC(=O)c1ccccc1)c1ccccc1,-1,239*,-11,1,2,9
CCOC(=O)C1=CCC2c3c(c4ccccc4n3C)C(=O)C1N2S(=O)(=O)c1ccc(C)cc1 (stereo not drawn),/,/,/,/,2,-14
COc1ccc2sc(-c3ccccc3OC)c(C#Cc3cncn3C)c2c1,-5,5,-3,/,66,76
O=C(NC(=S)NNC(=O)c1cccs1)c1ccccc1,-8,19,-4,4,32,14
COc1cnc(-c2ccccn2)nc1Sc1ccccc1,38,268*,-16,-3,8,7
O=C(O)C1Nc2c(Cl)cc(Cl)c(Cl)c2C2C=CCC12 (stereo not drawn),-18,-2,-11,-12,8,2
CCOc1cccc(/C=N/NC(=O)c2cc(-c3cccn3C)n[nH]2)c1O,-3,36*,8,10,/,/
COc1cc(OC)cc(C(=O)NC(=S)NNC(=O)[C@H]2C[C@@H]2c2ccccc2)c1,-7,11,-20,-3,42,22
Cc1[nH]n(-c2ccccc2)c(=O)c1C=Nc1cnc2ccccc2c1,0,1,-14,7,7,-5
O=S(=O)(c1ccc(Cl)cc1)N1c2ccccc2Oc2nc3ccccc3nc21,1,-2,-16,-7,1,4
SMILES,Y pestis TopoI,PfHsp40 rescue,PrP UTR inh,BJeLR lethal,RN4220 kill,Sa ugtP lethal
C=CC(C)(C)OC1OC(CO)C(O)C(O)C1O (stereo not drawn),/,/,/,/,10,4
CC(=O)c1ccc(NC(=O)N2CCc3ccccc3C2)cc1,6,-1,-39,105*,-1,8
O=[N+]([O-])c1ccc(Oc2ccc(S(=O)(=O)Nc3ccccc3)cc2)cc1,-5,388*,-20,-5,4,44
COc1ccc(C2CC(c3ccncc3)=NN2c2ccc(S(N)(=O)=O)cc2)cc1 (stereo not drawn),7,1,-101,/,-4,8
N#CC(=NNc1cccc([N+](=O)[O-])c1)C(=O)c1ccc(Br)cc1,/,/,/,/,94*,89*
COC(=O)C1=C(c2ccc(S(C)(=O)=O)cc2)CC2CCC1N2C(=O)N1CCCCC1 (stereo not drawn),/,/,/,/,1,2
CCOc1cc(C=NNC(=O)c2cccs2)cc([N+](=O)[O-])c1O,/,/,/,/,5,11
CCC(=O)NC(c1cc(Cl)c2cccnc2c1O)C(C)C (stereo not drawn),5,247*,18,/,-3,-18
O=C1c2cccc3c(N4CCOCC4)c([N+](=O)[O-])cc(c23)C(=O)N1c1cccc2ccccc12,-8,0,-10,-50,95*,97*
O=c1cc(O)c2ccccc2n1Cc1ccccc1,-2,1,-19,-10,4,5
COC12C(COC(N)=O)C3=C(C(=O)C(C)=C(N)C3=O)N1CC1C2N1C (stereo not drawn),-4,0,49,-19,100*,100*
COC(=O)C1=C(C)N(c2cc(C)cc(C)c2)/C(=C/c2ccc(O)cc2)C1=O,3,1,-16,-8,89*,60
CN1/C(=C/c2cc[n+](C)c3ccccc23)C=Cc2ccccc21,-52,-1,-8,/,100*,96*
O=C(N/N=C/c1ccccc1O)c1cccc2ccccc12,4,32*,16,4,/,/
CCCCOC(=O)Nc1nnc(/C=C/c2ccc(OC)cc2)s1,53*,-1,-18,-2,7,-13
Cc1ccc2nc(-c3ccc(SCC(=O)O)nc3)[nH]c2c1,55*,2,10,10,8,8
Cc1ccc(C)c(NC(=O)C(OC(=O)c2ccc(CO)cc2)c2ccccc2)c1 (stereo not drawn),2,0,-9,/,-3,-3
c1cnc2c(c1)ccc1ncccc12,10,0,-10,-6,1,2
Cc1ccc(-c2ccc(C3C4C=CCC[C@@]4(C)C(=O)N3Cc3ccccc3)c(F)c2)cc1 (stereo partly drawn),/,/,/,/,0,81*
Cn1nc(C(=O)Nc2cc(Cl)ccc2N2CCCC2)c2ccccc2c1=O,31,0,4,/,100*,100*
c1ccc(CSC2=NNC(c3ccccn3)S2)cc1 (stereo not drawn),3,93*,-28,6,5,7
CCCSc1cc(N2CCN(C)CC2)nc(-c2ccc(OC)cc2)n1,-2,-1,-22,-4,-8,100*
Cc1ccc(-c2n[nH]c(=S)n2N=Cc2ccc(C)s2)cc1,/,/,/,/,3,-5

# Screening data deposited in PubChem by several laboratories.
